# “And” between values parts separate entries of the source, which are not always exact repeats. Identical values can stand only once. Screen size: about 390,000 compounds; about 820 (0.21%) were called active. Inconclusive results (about 3%) are left out. This is one part of a sample in which actives are shown more often than they occur. Calls come from the whole dose curve; as a rule, active = well fitted inhibition curve with a large enough effect; inconclusive = small, poorly fitted or top-dose-only effect, or another doubt; inactive = no such curve, though single readings can be large or run the other way. More than one record can exist for a structure, and the calls need not agree.
# Target: Histone acetyltransferase KAT2A (Homo sapiens) (UniProt Q92830)
# Sequence (Q92830 whole entry, looked up): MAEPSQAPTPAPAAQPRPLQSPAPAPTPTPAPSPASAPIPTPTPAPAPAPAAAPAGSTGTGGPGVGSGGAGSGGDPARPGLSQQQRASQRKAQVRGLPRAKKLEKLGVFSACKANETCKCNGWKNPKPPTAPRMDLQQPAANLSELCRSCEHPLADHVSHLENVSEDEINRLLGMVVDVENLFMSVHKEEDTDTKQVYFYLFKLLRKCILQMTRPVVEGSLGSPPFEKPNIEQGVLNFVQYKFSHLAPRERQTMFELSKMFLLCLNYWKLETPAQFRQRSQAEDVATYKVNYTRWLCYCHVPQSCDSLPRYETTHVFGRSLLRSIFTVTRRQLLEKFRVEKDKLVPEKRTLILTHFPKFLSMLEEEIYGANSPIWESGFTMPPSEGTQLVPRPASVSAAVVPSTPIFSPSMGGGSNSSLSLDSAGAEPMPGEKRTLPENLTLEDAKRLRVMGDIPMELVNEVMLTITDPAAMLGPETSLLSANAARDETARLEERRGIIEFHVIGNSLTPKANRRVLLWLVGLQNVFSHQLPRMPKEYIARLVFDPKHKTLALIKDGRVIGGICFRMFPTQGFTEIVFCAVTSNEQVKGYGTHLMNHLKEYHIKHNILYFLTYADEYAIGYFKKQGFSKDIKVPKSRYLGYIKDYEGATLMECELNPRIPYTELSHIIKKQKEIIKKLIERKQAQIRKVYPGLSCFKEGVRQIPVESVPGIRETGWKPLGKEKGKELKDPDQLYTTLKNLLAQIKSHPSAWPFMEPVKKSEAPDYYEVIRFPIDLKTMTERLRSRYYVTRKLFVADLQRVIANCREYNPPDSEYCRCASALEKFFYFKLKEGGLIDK
# Test: qHTS Assay for Inhibitors of GCN5L2
# Conditions: GCN5L2 HAT assay, ThioGlo1 CoA-SH fluorescence; series mostly up to 58.9 µM; activity change, negative = inhibition: at the top concentration
# In short: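 Free CoA generated was detected with ThioGlo1 (50uM) fluorescence at Ex340nm/Em540nm, read immediately and after 20 min at room temperature. Enzyme, 20 nM in HEPES pH 7.5 buffer, saw compounds 15 min before adding 75uM H3(1-25) peptide and 70uM acetyl-CoA.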
# % is set by controls: 0 for no effect and ±100 for the full control effect; potency is the fitted concentration of half-maximal effect.
Molecule,Potency,"activity change, negative = inhibition"
Cc1ccnc(-n2sc3ccccc3c2=O)n1,3.16 µM (active),
O=C(c1cnccn1)N1CCC[C@@]2(CCN(Cc3ccncc3)C2)C1,,7.32% (inactive)
Cc1cn([C@H]2CC(F)[C@@H](CO)O2)c(=O)[nH]c1=O (some centres not stated),,-0.475% (inactive)
FC(F)(F)Oc1ccc(-c2cn3cccnc3n2)cc1,,-8.87% (inactive)
Cc1nc2cnc(N3CCNCC3)nc2n(CCc2ccccc2)c1=O,,-21.2% (inactive)
COc1ccccc1CCn1c(=O)c(-c2cn(C)c3ccccc23)nc2cncnc21,,-1.86% (inactive)
Cc1ccc(CC2(O)CCN(CCOc3ccc(O)cc3)CC2)cc1,,-13.7% (inactive)
Cc1c(C)n(Cc2ccc(Cl)cc2)c2ccc(C(=O)N3CCN(c4ccccc4F)CC3)cc12,,3.04% (inactive)
CCCCCCn1nnc2sc(-c3ccccc3)cc2c1=O,,6.09% (inactive)
COc1ccccc1N1CCN(C[C@@H]2CN3C(=O)N(C)c4ccccc4C3=N2)CC1,,-10.7% (inactive)
COc1ccc(S(=O)(=O)N2CCN(c3ccc(F)cc3)CC2)cc1-c1noc(C)n1,,-5.52% (inactive)
Cc1ccc(C)n1C(Cc1ccccc1)C(=O)O (configuration not stated),22.4 µM (active),
Cc1cccn2c(=O)c(C=O)c(Nc3ccc(S(N)(=O)=O)cc3)nc12,,-4.25% (inactive)
C=C1C(=O)C23C(O)C1CCC2[C@]12COC3(O)C(O)C1C(C)(C)CC[C@H]2O (some centres not stated),,-7.65% (inactive)
CC(C)c1cnc(NC(=O)Cc2ccccc2)s1,,-7.71% (inactive)
COCCn1c(=O)c(CCc2ccccc2)nc2cncnc21,,-6.53% (inactive)
COc1ccc(NC(=O)COCc2cc(-c3ccco3)on2)cc1,,-2.39% (inactive)
COc1ccc(CNc2ncncc2-c2ccccc2OC)c(OC)c1,,-13.3% (inactive)
Cc1ccc(S(=O)(=O)N2CCCCC2)cc1NC(=O)c1cccnc1,,-1.42% (inactive)
C=C1O[C@@](CO)(n2cnc3c(N)ncnc32)[C@H](O)[C@@H]1O,inactive,
COC(=O)N1CCC2(CCCN(c3ccncc3)C2)CC1,,-8.99% (inactive)
Nc1ncnc2c1ncn2C1CC(O)C(CO)O1 (configuration not stated),inactive,
O=C(c1ccco1)N1CCC[C@@]2(CCN(c3ccccc3)C2)C1,,-8.32% (inactive)
Nc1nc2[nH]c(=O)c(=O)[nH]c2c(=O)[nH]1,,3.18% (inactive)
CCCCCCCC/C=C\CCCCCCCC(=O)OC[C@H](CO)OC(C)=O,,-5.32% (inactive)
O=C(NCc1ccccn1)c1ccc2nc(-c3ccco3)c(-c3ccco3)nc2c1,11.2 µM (active),

Molecule,Potency,"activity change, negative = inhibition"
Cc1ccc(S(=O)(=O)N2CCN(C(=O)c3ccccc3-c3nc4ccccc4s3)CC2)c(C)c1,,1.58% (inactive)
C#CCCCCCCCCCCCCCCCC(=O)O,inactive and 11.2 µM (active),
CC(=O)N1CCN(C(=O)c2cc(-c3ccc(C)o3)nc3ccccc23)CC1,20 µM (active),
CO[C@@]12[C@@H](COC(N)=O)C3=C(C(=O)C(C)=C(N)C3=O)N1C[C@@H]1N[C@@H]12,,-20.7% (inactive)
O=C1OC(C(O)CO)C(O)=C1O (configuration not stated),,-3.15% (inactive)
Nc1nc2c(nc(Cl)n2C2OC(CO)C(O)C2O)c(=O)[nH]1 (configuration not stated),,-3.22% (inactive)
c1ccc2c(Nc3ccncc3)nc(-c3ccoc3)nc2c1,,-26.1% (inactive)
H-EHIPA-OH,,18.8% (inactive)
N#CCCn1c(=O)c(-c2cc(F)cc(F)c2)nc2cnc(Oc3ccccc3)nc21,,-10.8% (inactive)
Cc1csc(-c2nc3ccccc3n2C)n1,,-8.33% (inactive)
COc1ccc(N2CCN(S(=O)(=O)c3ccc4c(c3)NC(=O)C(C)C(=O)N4)CC2)cc1 (configuration not stated),,-3.08% (inactive)
Fc1ccc(Cl)cc1-c1nc(Nc2ccncc2)c2nccnc2n1,,-19.4% (inactive)
CCC(CCC(C)C1CCC2C3CC=C4CC(O)CC[C@@]4(C)C3CC[C@@]12C)C(C)C (some centres not stated),,2.86% (inactive)
O=Cc1c(Nc2ccccc2Cl)nc2ccccn2c1=O,22.4 µM (active),
C=CC(=O)c1ccc2ccccc2c1,,-23.4% (inactive)
O=C(c1ccncc1)N1CCC2(CCN(Cc3cc(C(F)(F)F)cc(C(F)(F)F)c3)CC2)CC1,,-0.448% (inactive)
Nc1nc2nc(Cl)[nH]c2c(=O)[nH]1,,2.74% (inactive)
Oc1ccc(-c2c(-c3ccccc3)nn3c(C(F)(F)F)cc(C(F)(F)F)nc23)cc1,,2.29% (inactive)
O=C(c1csnn1)N1CCC[C@@]2(CCN(c3cccc(-c4ccccc4)c3)C2)C1,,-17.1% (inactive)
CCc1nc(-c2cc(S(=O)(=O)N3CCN(c4ccc(OC)cc4)CC3)ccc2OC)no1,25.1 µM (active),
CCCCOC(=O)Cn1c(=O)n(CC(=O)OCCCC)c2cc(C)ccc21,31.6 µM (active),
O=P(O)(O)OC[C@H](O)CO,,-2.51% (inactive)
C=C(C)C1CC=C(CO)CC1 (configuration not stated),,0.773% (inactive)
O=c1cnc2cnc(Nc3ccccc3)nc2n1Cc1ccc(F)cc1,,-12.2% (inactive)
Nc1ncnc2c1c(I)cn2[C@@H]1C[C@H](N)[C@@H](O)[C@H]1O,,-11.2% (inactive)
COc1ccc(CCCOC(Cn2ccnc2)c2ccc(OC)cc2)cc1 (configuration not stated),inactive,

Molecule,Potency,"activity change, negative = inhibition"
OCC(CO)NC1C[C@](O)(CO)[C@@H](O)[C@H](O)[C@H]1O (some centres not stated),,8.63% (inactive)
COc1ccc(-c2cn3cccnc3n2)cc1,31.6 µM (active),
NC(=O)C(=O)N/N=C/c1ccc([N+](=O)[O-])o1,,16.5% (inactive)
COc1ccc(CC(N)C(=O)NC2C(O)[C@H](n3cnc4c(N(C)C)ncnc43)O[C@@H]2CO)cc1 (some centres not stated),,4.59% (inactive)
Cc1cc2oc(=O)cc(-c3ccccc3)c2c(C)c1/C=C/c1ccc(F)cc1,,7.85% [at 88.6 µM] (inactive)
Cc1ccccc1CSCCNC(=O)c1ccc(N(C)S(=O)(=O)c2ccccc2)cc1,2.24 µM (active),
CC(C)C1=CC2=CC[C@@H]3[C@](C)(CO)CCC[C@]3(C)C2CC1 (some centres not stated),,-17.6% (inactive)
CCOC(=O)C1=C(C)Nc2sc(C(=O)c3ccc(Br)cc3)c(N)c2C1c1ccc(C(=O)OC)cc1 (configuration not stated),,-19.5% (inactive)
COc1ccc2[nH]cc(CCNc3nc(-c4cccc(NS(C)(=O)=O)c4)nc4ccccc34)c2c1,,-9.04% (inactive)
CC(C)Cn1c(=O)c2ccccc2n2c(-c3cccc(Cl)c3)nnc12,,-8.17% (inactive)
O=C(Oc1cc(OC(=O)c2ccccc2)c2c(c1)OC(c1ccc(OC(=O)c3ccccc3)c(OC(=O)c3ccccc3)c1)[C@@H](OC(=O)c1ccccc1)C2)c1ccccc1 (some centres not stated),,6.73% (inactive)
CC1O[C@@H](Oc2c(-c3ccc(O)c(O)c3)oc3cc(O)cc(O)c3c2=O)C(O)C(O)C1O (some centres not stated),,10.8% (inactive)
O=C(c1ccncc1)N1CCC2(CCCN(C(c3ccccc3)c3ccccc3)C2)CC1,,-12.2% (inactive)
O=c1[nH]c2ccccc2n2c(-c3ccccc3)nnc12,22.4 µM (active),
Cc1ccccc1CSCCNC(=O)c1ccc(Cl)c(S(=O)(=O)N2CCOCC2)c1,,2.44% (inactive)
CC1(C)OC2CC3C4CCC5=CC(=O)CCC5(C)C4(F)C(O)CC3(C)[C@]2(C(=O)CCl)O1 (some centres not stated),,4.95% (inactive)
CC(O)[C@@H](N)C(=O)O (some centres not stated),,-8.25% (inactive)
C[C@@H](O)[C@@H]1NC(=O)[C@H](CCCCN)NC(=O)[C@H](Cc2c[nH]c3ccccc23)NC(=O)[C@H](Cc2ccccc2)NC(=O)[C@H](Cc2ccccc2)NC(=O)[C@H](CC(N)=O)NC(=O)[C@H](CCCCN)NC(=O)[C@@H](NC(=O)[C@@H]2CCCN2)CSSC[C@@H](C(=O)N[C@@H](CCCCN)C(=O)O)NC(=O)[C@H](CO)NC(=O)[C@H](CO)NC(=O)[C@H](Cc2ccccc2)NC1=O,,-18.2% (inactive)
O=c1c(-c2ccc(F)cc2)nc2cnc(N3CCNCC3)nc2n1Cc1cccs1,,-23.1% (inactive)
COc1ccc(-c2nc3cnc(OC)nc3n(Cc3ccc(F)cc3)c2=O)cc1,,-23.8% (inactive)
OCCN1CCN(CC/C=C2\c3ccccc3Sc3ccc(C(F)(F)F)cc32)CC1,,4.51% [at 21.4 µM] (inactive)
Cc1nc2cnc(N3CCN(C)CC3)nc2n(CCC#N)c1=O,,-21% (inactive)
CC1=C/C(=N\OS(=O)(=O)c2ccccc2)C=CC1=O,14.1 µM (active),
NCCC(=O)c1ccccc1N,,-13.8% (inactive)
CCCCCCCCCCCC(=O)O,,-5.79% (inactive)
